HCV inh: qHTS Assay for Inhibitors of Hepatitis C Virus (HCV). Huh7.5.1 HCVcc-Cre infection, luciferase reporter, 44 h. Potency, µM (top dose mostly 41.8 µM), inactives show at the highest dose activity change, negative = inhibition, hits mostly inhibitors. 340,000 compounds, 3.4% hits. AID 651820, 2012; note: potency is the fitted concentration of half-maximal effect; % is set by controls: 0 for no effect and ±100 for the full control effect
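Reporter virus HCVcc-Cre (~0.5 moi) infects cells exposed to compound; seeding density 1,000 cells/well with 4 h settling beforehand. Luminescence, 15 sec read, taken 44 h post-infection following a 15 min RT substrate incubation.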
Shiga inhibitor: A qHTS for Small Molecule Inhibitors of Shiga Toxin | Vero cells, Shiga toxin protein synthesis inhibition reporter | inhibition, % at 38.7 µM | 290,000 compounds, 9.2% hits; in the data active = inhibition mostly above about 28%, no sharp cut-off; inactive = mostly below about 43%; note: 0% is about no effect
Pf growth 48h: Primary qHTS for delayed death inhibitors of the malarial parasite plastid, 48 hour incubation. P. falciparum luciferase growth in erythrocytes, 48 h. Potency, µM (highest dose often 28.7 µM), for inactives: at the top dose activity change, negative = inhibition, most hits filed as inhibitors. 310,000 compounds, 5.9% hits. AID 504832, 2011; note: potency is the fitted concentration of half-maximal effect; % is set by controls: 0 for no effect and ±100 for the full control effect
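Cell-based growth assay: transgenic P. falciparum expressing firefly luciferase, cultured in red cells within RPMI 1640 containing 0.5% w/v Albumax, 24 mM bicarbonate and gentamycin. A drop in luciferase activity indicates inhibition.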
Pf growth 96h: Primary qHTS for delayed death inhibitors of the malarial parasite plastid, 96 hour incubation. AID 504834, 2011. 320,000 compounds, 6.9% hits. Potency, µM (titrated, usually from 28.7 µM), without a hit: at the highest dose activity change, negative = inhibition, hits mostly inhibitors. P. falciparum luciferase reporter growth, 96 h; note: potency is the fitted concentration of half-maximal effect; % is set by controls: 0 for no effect and ±100 for the full control effect
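Delayed-death screen, second-generation endpoint: infected erythrocytes, 2% hematocrit, 0.05% parasitemia final; 96 hours at 37 C, 5% CO2; luciferase detection reagent; luminescence decrease equals reduced growth.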
Cycloheximide cs: Cycloheximide Counterscreen for Small Molecule Inhibitors of Shiga Toxin; cell reporter, cycloheximide protein synthesis inhibition counterscreen; max response, %; 300,000 compounds, 12% hits; AID 2314, 2010; in the data active = max response mostly above about 13%, no sharp cut-off; inactive = mostly below about 14%; note: read at 38.3 µM for the half of the compounds with a filed dose; 0% is about no effect
HCMV inh: qHTS Assay for inhibitors of the human cytomegalovirus (HCMV). HFF cells, HCMV-luciferase reporter, 72 h; active compounds read low. activity change, negative = inhibition, % at 57.5 µM. 410,000 compounds, 4.5% hits. AID 1259415, 2018; in the data active = activity change below about -60%; inconclusive = no clear call, values can overlap the other calls; inactive = above about -39%; note: % is set by controls: 0 for no effect and ±100 for the full control effect
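Luciferase read-out from HCMV-luciferase-infected HFFs (MOI 1 PFU/cell) 72 h post infection at 37C; compounds added after 16 h cell attachment; activity normalized between buffer-only basal and Salinomycin (10uM) inhibitor controls.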
An asterisk follows results filed as active; [ ] = another dose, or the depositor's remark. The list is not random: actives were taken first. Their share in the collection is about 21%. Unless noted, calls come from the whole dose curve; as a rule, active = well fitted inhibition curve with a large enough effect; inconclusive = small, poorly fitted or top-dose-only effect, or another doubt; inactive = no such curve, though single readings can be large or run the other way.

COc1cccc(C2CC(c3cccs3)=NN2C(=O)CSC2=NN3CCCC(=O)N=C3S2)c1OC (stereo not given) was read as HCV inh 3%, Shiga inhibitor 10, Pf growth 48h 7.4µM*, Pf growth 96h 0.47µM*, Cycloheximide cs -4 and HCMV inh 16.
For COc1cccc(NC(=O)c2oc3ccccc3c2NC(C)=O)c1 the results were HCV inh inconclusive, Shiga inhibitor 47*, Pf growth 48h 332%, Pf growth 96h 83%, Cycloheximide cs 37* and HCMV inh 96.
`CC(C)c1ccc(NC(=O)CCc2ccccc2)cc1` gave HCV inh inconclusive, Shiga inhibitor 136*, Pf growth 48h 105%, Pf growth 96h -5%, Cycloheximide cs 56* and HCMV inh 49.
`N=C(N)n1ncc2c1CCCC2=O` gave HCMV inh 47.
`CCOc1ccc2nc(N3C(=O)CNC3=S)sc2c1` gave HCV inh 5%, Shiga inhibitor 46*, Pf growth 48h -21%, Pf growth 96h inconclusive, Cycloheximide cs 35* and HCMV inh -106*.
O=C1NC[C@H](CCCCN2CCN(CC3CCCCC3)C(=O)C2=O)N(CCC2CCCCC2)C1=O was read as HCMV inh 11.
`O=C(CSc1nnc(-c2cccnc2)o1)Nc1nccs1` gave HCV inh 3%, Pf growth 48h 45%, Pf growth 96h 54% and HCMV inh 11.
`CC(Oc1cccc(Br)c1)C(=O)NNC(=O)c1ccccn1` (stereo not given) gave HCV inh 5µM*.
For CC(C)Cc1ccc(CN2CCCC(NC(=O)c3ccnn3C)C2)cc1 (stereo not given) the results were HCV inh 11µM*, Shiga inhibitor -34, Pf growth 48h inconclusive, Pf growth 96h -17%, Cycloheximide cs 8 and HCMV inh -80*.
`N#Cc1ccc2c(c1)nc1ccccn12` gave HCV inh 5%, Shiga inhibitor 33, Pf growth 48h 32%, Pf growth 96h inconclusive, Cycloheximide cs 11 and HCMV inh inconclusive.
For CCOc1cccc2sc(N(CCCN(C)C)C(=O)c3ccc(C(=O)c4ccccc4)cc3)nc12 the results were HCV inh inconclusive, Shiga inhibitor -14, Pf growth 48h inconclusive, Pf growth 96h 10µM*, Cycloheximide cs -7 and HCMV inh -77*.
Screening O=C(Nc1ccc(Cl)cc1)c1ccc(-c2ccccn2)s1 returned HCV inh 0%, Shiga inhibitor 72*, Pf growth 48h 134%, Pf growth 96h 11%, Cycloheximide cs 42* and HCMV inh 51.
For N#CCOC(=O)/C=C/c1ccc2c(c1)OCO2 the results were HCV inh 14%, Shiga inhibitor 67, Pf growth 48h 1%, Pf growth 96h -19%, Cycloheximide cs 22* and HCMV inh 18.
For Cc1cc(C(=O)CSCCCn2c(=O)[nH]c3ccccc32)c(C)n1C the results were HCV inh inconclusive, Shiga inhibitor -1, Pf growth 48h 13µM*, Pf growth 96h 3%, Cycloheximide cs -1 and HCMV inh -14.
For C=CCn1c(=O)c(C(=O)NCc2ccc(Cl)cc2)c(O)c2ccccc21 the results were HCV inh 3%, Shiga inhibitor -7, Pf growth 48h 7%, Pf growth 96h 0%, Cycloheximide cs -1 and HCMV inh -66*.
Screening C/C(=N/NC(=O)CNC(=O)c1cccnc1)c1ccc(Cl)cc1 returned HCV inh -3%, Shiga inhibitor -3, Pf growth 48h -4%[0.00184 µM], Pf growth 96h 53%, Cycloheximide cs -5 and HCMV inh inconclusive.
Screening CCc1ccc(NC(=O)Cc2cn(C)c3ccccc23)cc1 returned HCV inh 15%, Shiga inhibitor -7, Cycloheximide cs 11 and HCMV inh 41.
Screening COc1ccc2nc(-c3ccccc3)cc(C(=O)OCC(=O)N3CCCCC3)c2c1 returned HCV inh inconclusive, Pf growth 48h 12µM*, Pf growth 96h inconclusive and HCMV inh -62*.
`CCOC(=O)c1c(C)nc2c(c1-c1cc(OC)ccc1OC)C(=O)CC(C)(C)C2` gave HCV inh 20%, Shiga inhibitor -9, Pf growth 48h -10%, Pf growth 96h -10%, Cycloheximide cs 1 and HCMV inh -20.
C/C(=N/N=C1\SCC(=O)N1c1ccccc1)c1ccc(C)cc1 was read as HCV inh 25%, Shiga inhibitor -5, Pf growth 48h inconclusive, Pf growth 96h inconclusive, Cycloheximide cs -1 and HCMV inh 25.
CC(C)CCn1c(=O)c(C(=O)NCc2ccc3c(c2)OCO3)c(O)c2ccccc21 was read as HCV inh inconclusive, Shiga inhibitor -10, Pf growth 48h 5.9µM*, Pf growth 96h inconclusive, Cycloheximide cs -4 and HCMV inh -16.
`CN(C)c1ccc(-c2n(C)c3ccccc3[n+]2C)cc1` gave HCV inh 8.9µM*, Shiga inhibitor 52*, Pf growth 48h inconclusive, Cycloheximide cs 27* and HCMV inh -97*.
Fc1ccc(-c2ccc3c(c2)C2CC3CCN2)cc1 (stereo not given) was read as HCV inh -12%[8.37 µM] and HCMV inh -12.
Screening CSc1ccccc1NC(=O)C(C)N(C)CC(=O)N1CCN(Cc2ccccc2)CC1 (stereo not given) returned HCV inh -23% and HCMV inh -18.
CN(C)c1nc(-c2ccc([N+](=O)[O-])cc2)cs1 was read as HCV inh inconclusive, Shiga inhibitor 78, Pf growth 48h 124%, Cycloheximide cs 21* and HCMV inh inconclusive.
For CCC(C)NC(=O)CCC(=O)OC1O[C@H]2OC3(C)CC[C@H]4[C@H](C)CCC(C1C)C24OO3 (stereo not given in full) the results were HCV inh inconclusive, Shiga inhibitor 4, Pf growth 48h -72%, Pf growth 96h -41%, Cycloheximide cs 7 and HCMV inh -76*.
